# Bioassay records as filed in PubChem.
# In the library only some 2.3% were active in any assay of this set; here they are far more common.
# IkB sig inh = inhibitors of IkB signaling in ABC-DLBCL cells | ABC-DLBCL IkBa-CBG/CBR dual luciferase ratio, 4 h; response scale: scaled: untreated 0%, proteasome inhibitor 100% | Potency, µM (top dose mostly 57.1 µM) | actives 0.04% (n = 110,000) | AID 445; active means well fitted curve in the direction sought with a large enough effect in the signal ratio, not every such curve was filed as active; inconclusive means small, poorly fitted or top-dose-only effect, or a change in a side signal; the % refers to the signal ratio;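 further: the direction sought is a rising ratio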
#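 In this assay, an IκBα–CBG68 fusion accumulates when IKK-driven degradation is blocked; native CBR normalizes for cell number. OCI-Ly3 cells were treated 4 h with compound and doxycycline, then green and red light read after Chroma-Glo addition.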
# p53ts 39C tox = cytotoxicity in p53ts cells at nonpermissive temperature; H1299-p53A138V viability at 39C, ATP luminescence, 24 h; Potency, µM (highest dose often 46.1 µM), actives largely listed as cytotoxic; actives 1.5% (n = 130,000); AID 902; further: nearly all actives have a fitted effect of over 55% in size
# Imprint erasure = induces erasure of genomic imprints in mouse ES cells | mouse ES Peg3-LacZ reporter, beta-gal luminescence, 40 h | Potency, µM (top dose mostly 60.7 µM), usual class: activators | actives 0.02% (n = 110,000) | AID 1948
#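 Each well holds 300 Peg3LacZ-Neo (maternal) female ES cells incubated 40 h at 37C, 5% CO2. LacZ is measured by BetaGlo luminescence, with AC50 and maximum efficacy derived from dose-response curves.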
# ERK AVP block = vasopressin-driven ERK pathway inhibition | actives 0.99% (n = 72,000) | HEK293-V1b, vasopressin-stimulated pERK AlphaScreen | Potency, µM (doses to about 57.5 µM), usual class: inhibitors; further: nearly all actives have a fitted effect of over 55% in size
#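 Phosphorylated ERK1/2 detected via AlphaScreen bead proximity in lysates of V1b-expressing HEK293 cells given 25 nM vasopressin for 5 min after 30 min compound exposure (37 °C). AC50 from Hill equation; basal DMSO 0%, vasopressin 100%.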
# p53ts 32C tox = p53ts cell cytotoxicity, permissive temperature; actives 0.93% (n = 130,000); Potency, µM (titrated, usually from 46.1 µM), usual class: cytotoxic; AID 924; H1299-p53A138V at 32C, ATP luminescence viability, 24 h; further: nearly all actives have a fitted effect of over 55% in size
#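 ATP-content luminescence (ATPlite) read-out after 24 h compound exposure at 32C in H1299-p53A138V cells (600/well). Tested up to 46 uM. Normalized to DMSO (0%) and 100 uM tamoxifen (100% killing); Hill-fit AC50.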
# Hits are given with their value; i = inactive; ? = inconclusive; nt = no result given; [ ] = dose if it differs, or a comment. Unless noted, the call rests on the fitted dose curve; in most records, active means well fitted curve in the direction sought with a large enough effect; inconclusive means small, poorly fitted or top-dose-only effect, or another doubt; inactive means no such curve, though single readings can be large; an effect the other way counts as inactive or inconclusive.
SMILES,IkB sig inh,p53ts 39C tox,Imprint erasure,ERK AVP block,p53ts 32C tox
COc1ccccc1C(=O)OCc1cc(=O)n2c(C)csc2n1,?,0.126µM,i[10.9 µM],nt,?
COc1ccc(C(=O)NCC(c2cccnc2)N2CCN(c3ccc(F)cc3)CC2)cc1OC (stereo not drawn),i,i,i,nt,i
Oc1ccc([C@@H]2CNCc3sccc32)cc1O,i,i,nt,?,i
CO[C@@H]1COC(=O)CCC[C@@H](C)[C@H](OC)COC(=O)[C@H](Cc2ccccc2)NC(=O)C/C=C\[C@H]1C,nt,i[9.22 µM],nt,i[11.5 µM],i[9.22 µM]
COc1cccc(NS(=O)(=O)c2cn(C)c(=O)n(C)c2=O)c1,i,13µM,i,nt,7.9µM
CCCS(=O)(=O)Nc1cc(-c2cn3ccc(C)cc3n2)ccc1C,i,?,i[10.9 µM],nt,?
COc1ccc(C(=O)NC2c3ccccc3-c3ccccc32)cc1,nt,i,nt,nt,nt
Cc1cccc(/C=C(\C#N)c2nc3ccccc3c(=O)[nH]2)c1,?,i,i[10.9 µM],nt,i
COc1ccc(S(=O)(=O)N2CCN(c3ccccc3F)CC2)cc1-c1noc(C)n1,i,13µM,i[10.9 µM],nt,?
N#CCCSC(=S)[C@H]1CCCC1=N,i[11.4 µM],i[9.22 µM],i[10.9 µM],i[11.5 µM],i[9.22 µM]
O=C(Nc1ccc(F)cc1)N(Cc1ccco1)Cc1cc2cc3c(cc2[nH]c1=O)OCO3,?,i,i,20µM,i
CCOC(=O)c1ccc(OCC(=O)c2ccc(O)cc2O)cc1,i,12.6µM,i,i,12.6µM
COC(=O)CCCC(=O)O,i[11.4 µM],i[9.22 µM],?,i[11.5 µM],i[9.22 µM]
CCn1cc2nc(SCc3ccc(F)cc3)n(Cc3ccc(Cl)cc3)c(=O)c2n1,?,12.6µM,i[10.9 µM],nt,i
COc1ccc(-c2cn3cc(C)ccc3n2)cc1OC,i,13µM,i,?,10µM
O=C(c1ccc(Br)o1)N1CCN(c2ccc3nnc(-c4ccccc4)n3n2)CC1,?,i,i,i,13µM
Fc1ccc(-c2cn3cc(Cc4ccccc4Cl)sc3n2)cc1,?,5.01µM,i[10.9 µM],nt,7.94µM
O=C(N[C@@]1(C(=O)O)C[C@@H]1c1ccccc1)c1ccccc1,i[11.4 µM],i[9.22 µM],i[10.9 µM],i[11.5 µM],i[9.22 µM]
COc1cccc(-c2cc(C(=O)N/N=C/c3ccccc3O)[nH]n2)c1,nt,10µM,nt,nt,?
O=C(NCC1CCN(Cc2cccc(Cl)c2)CC1)Nc1cc(Cl)ccc1Cl,?,13µM,i[10.9 µM],nt,?
CC(C)NC(=O)NC(=O)COc1ncnc2sccc12,i,i,i,i,i
O=C(Nc1ccncc1)c1ccc2c(c1)OCCO2,i,i,i,i,?
CC(C)N(CCNC(=O)c1ccc(Cc2nc3ccccc3[nH]2)cc1)C(C)C,nt,i,nt,nt,i
COC(=O)c1cc(=O)c(O)c2c(O)c(O)ccc2c1,nt,i,i,i,i
COc1ccc(-c2cc(C(=O)N/N=C/c3ccc(OC)c(OC)c3)[nH]n2)cc1,nt,i,nt,nt,i
SMILES,IkB sig inh,p53ts 39C tox,Imprint erasure,ERK AVP block,p53ts 32C tox
Nc1nc2ccc(N3CCOCC3)cc2s1,i,3.98µM,i,i,3.98µM
CCN(CC)S(=O)(=O)c1nnc(NC(=O)COc2ccccc2)s1,i,i,i[10.9 µM],nt,i
COc1ccccc1-c1cc(NCc2cccc(C)c2)ncn1,i[11.4 µM],i,i,?,i
COc1ccc(CC(=O)c2ccccc2C(=O)O)cc1,i,10µM,i,i,?
Cc1ccccc1C,i,i,i,i,i[1.84 µM]
c1ccc2c(c1)Cc1cc3cc4c(cc3nc1-2)OCO4,nt,1.26µM,i,25.1µM,1µM
CCOC(=O)c1cccc(NC(=O)c2ccc3c(Cl)c4c(nc3c2)CCC4)c1,i,0.79µM,i[10.9 µM],nt,?
O=C(Nc1ccc2nc(SCC(=O)N3CCc4ccccc43)sc2c1)c1ccccc1,?,i,i[10.9 µM],nt,i
Clc1ccc(-c2cn3cc(Cc4ccccc4)sc3n2)cc1,?,6.31µM,i[10.9 µM],nt,?
COc1ccccc1CNc1ncnc2ccc(-c3cccnc3)cc12,i[11.4 µM],i,i,20µM,i
CCOC(=O)c1ccc(N2C(=O)c3n[nH]c(-c4cccs4)c3C2c2ccc(OCC)cc2)cc1 (stereo not drawn),i,?,i[10.9 µM],nt,i
O=C(N/N=C/c1ccco1)c1cc(-c2ccccc2)n[nH]1,nt,i,nt,nt,i
C[C@@H]1C(=O)O[C@H]2[C@@H](O)[C@@]34[C@H]5C[C@H](C(C)(C)C)[C@@]36[C@H](OC(=O)[C@@H]6O)O[C@@]4(C(=O)O5)[C@@]12O,i[11.4 µM],nt,nt,nt,nt
COc1ccc(-c2noc(-c3cccc(OC)c3OC)n2)cc1,?,?,i[10.9 µM],nt,12.6µM
O=C(Nc1ccccc1C(F)(F)F)c1cc2ccccn2n1,i,7.9µM,i[10.9 µM],nt,10µM
N#Cc1cccc(-c2cc(NCc3ccccc3)ncn2)c1,i[11.4 µM],i,i,20µM,i
COc1ccc(-c2cn3ccccc3n2)cc1OC,i,5µM,i,?,3.2µM
O=C(c1ccc2nc(N3CCOCC3)sc2c1)N1CCCC1,i,i,i,i,i
COc1cc(N=C(N)N=C(N)N)c2ncccc2c1,i[11.4 µM],i[9.22 µM],i[10.9 µM],i[11.5 µM],i[9.22 µM]
O=S(=O)(Nc1cccc(-c2ccc(N3CCCCC3)nn2)c1)c1cccc(F)c1,i,?,i[10.9 µM],nt,10µM
Nc1cc(C(=O)O)c(O)c(S(=O)(=O)O)c1,i,i,i,i,i[1.84 µM]
COc1cccc(NS(=O)(=O)c2ccc3c(c2)n(C)c(=O)c(=O)n3C)c1,i,i,i,i,i
N#CC(C#N)=C(N)/C(C#N)=C/c1ccc(O)cc1,i,?,i,13µM,i
Cc1c(C(=O)OCC(C)C)[nH]c2c1C(=O)CC(c1ccco1)C2 (stereo not drawn),?,i,i,?,i
O=C(c1ccc(F)cc1)c1cn[nH]c1-c1ccccc1O,i,i,i,i,i
COc1ccc(NC(=O)c2cc3ccccn3n2)cc1,?,7.9µM,i,i,10µM
COc1ccc(/C=N\n2nnc3ccccc32)cc1,?,10µM,i,i,13µM
CCC(C)NC(=O)CSc1nc2n[nH]c(C)c2c(=N)n1-c1cc(Cl)ccc1C (stereo not drawn),?,13µM,i[10.9 µM],nt,?
O=C(NCC1CCCO1)c1ccc(C(=O)NCC2CCCO2)cc1 (stereo not drawn),i,i,i,i,i
Cc1cccc(CNc2ncncc2-c2ccc(C(=O)N(C)C)cc2)c1,i[11.4 µM],i,i,i,i
